Reference: publication PMC8384837, “Expanding the binding specificity for RNA recognition by a PUF domain”

Biological target: PUM1 PUF domain R4-GHW (Homo sapiens, UniProt Q14671 828-1176, N971G;Q975W)
Test: yeast three-hybrid, YBZ-1, SC-Leu-His + 0.5 mM 3-AT, 4 days
Details: tags: N-Gal4 AD-HA kept; label: inside an RPR1-promoter hybrid RNA with tandem MS2 sites; ssRNA
How it was run: (§1)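 The interaction score is the log change in variant frequency from input to selection. Scores were computed in log2 with a pseudocount of 1 for absent variants, using Illumina sequencing of PCR-amplified repeat regions. The input came from four days on SC-Leu and the selection from four days on SC-Leu-His + 0.5 mM 3-AT. The cells were strain YBZ-1 (LexA–MS2 coat fusion, HIS3 reporter) co-expressing Pumilio-1 PUF domain libraries and matching RNA elements from a centromeric plasmid.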

Sequence	binding signal
GGCUAGAACUAGUGGAUCCCCCGGCGCCCGGCGGCUCGAGCCCGGGUAAGUGUAUAUAGUCUGCAUGCCGCCGGGCGCCAUGCCUGCAGGUCGACUCUAGAAAACAUG	4.35 log2 enrichment (interaction score)
GGCUAGAACUAGUGGAUCCCCCGGCGCCCGGCGGCUCGAGCCCGGGUAAGUGUAAAUAGUCUGCAUGCCGCCGGGCGCCAUGCCUGCAGGUCGACUCUAGAAAACAUG	5.62 log2 enrichment (interaction score)
GGCUAGAACUAGUGGAUCCCCCGGCGCCCGGCGGCUCGAGCCCGGGUAAGUGUACAUAGUCUGCAUGCCGCCGGGCGCCAUGCCUGCAGGUCGACUCUAGAAAACAUG	4.34 log2 enrichment (interaction score)

Biological target: PUM1 PUF domain R4-WGV (Homo sapiens, UniProt Q14671 828-1176, N971W;H972G;Q975V)
Test: as above
Details: tags: N-Gal4 AD-HA kept; label: inside an RPR1-promoter hybrid RNA with tandem MS2 sites; ssRNA
How it was run: as §1

Sequence	binding signal
GGCUAGAACUAGUGGAUCCCCCGGCGCCCGGCGGCUCGAGCCCGGGUAAGUGUAUAUAGUCUGCAUGCCGCCGGGCGCCAUGCCUGCAGGUCGACUCUAGAAAACAUG	3.61 log2 enrichment (interaction score)
GGCUAGAACUAGUGGAUCCCCCGGCGCCCGGCGGCUCGAGCCCGGGUAAGUGUAAAUAGUCUGCAUGCCGCCGGGCGCCAUGCCUGCAGGUCGACUCUAGAAAACAUG	3.11 log2 enrichment (interaction score)
GGCUAGAACUAGUGGAUCCCCCGGCGCCCGGCGGCUCGAGCCCGGGUAAGUGUACAUAGUCUGCAUGCCGCCGGGCGCCAUGCCUGCAGGUCGACUCUAGAAAACAUG	3.2 log2 enrichment (interaction score)
